Screens deposited in PubChem BioAssay by Broad Institute.
MITF inh: inhibitors of MITF; TRPM1 promoter luciferase, luminescence, 24 h; inhibition, % (no concentration beside the values); 0.28% of 37,000 active; AID 2240; in the data active = inhibition above about 85%; inconclusive = no clear call, values can overlap the other calls; inactive = below about 68%;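 note: human melanocyte line stably carrying TRPM1 promoter luciferase reporter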
Shh pathway inh: Sonic Hedgehog pathway inhibition | Shh-LIGHT2 Gli-luciferase reporter, 30 h | inhibition, % (concentration not given with the values) | 2.1% of 22,000 active | AID 2313;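 active = mean inhibition across valid replicates above about 65%, limit read from the data; inconclusive = mean under the limit, yet half or more replicates past it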;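 note: pathway switched on by Shh-conditioned medium diluted 1 in 25 in low serum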
NOMO-1 viab: STK33 inhibitor candidate reducing NOMO-1 cell viability; inhibition, % (no concentration beside the values); NOMO-1 AML viability, CellTiter-Glo luminescence, 72 h; 7.5% of 37,000 active; in the data active = inhibition above about 80%; inconclusive = no clear call, values can overlap the other calls
PD-1 reversal: reversal of PD-1 mediated T-cell inhibition | primary human CD4 T cells, PD-L1 beads, CellTiter-Glo 96 h | activation, % (concentration not given with the values) | 29,000 tested, under 10 active; call rule not given here;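 note: 0% = median vehicle wells and 100% = positive control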
The depositor's hits bear a star; ? = inconclusive; . = not tested or not shown. Sampled rows, rich in hits. Any-hit rate of the full collection: about 8.1%.

SMILES	MITF inh	Shh pathway inh	NOMO-1 viab	PD-1 reversal
C[C@@H]1CN([C@@H](C)CO)C(=O)Cc2cc(NC(=O)Nc3cccc4ccccc34)ccc2O[C@@H]1CN(C)Cc1ccc(Cl)c(Cl)c1	46.6	20.9	128.6*	-5.3
C[C@H](CO)N1C[C@H](C)[C@H](CN(C)Cc2ccc(C(=O)O)cc2)Oc2ccc(NC(=O)Nc3cccc4ccccc34)cc2CC1=O	-5.1	.	8.9	1.1
COc1ccc(CN(C)C[C@H]2OCCCC[C@@H](C)Oc3ccc(NC(=O)NC(C)C)cc3C(=O)N([C@H](C)CO)C[C@@H]2C)cc1	3.6	54.3	6.2	0.5
COc1ccccc1CCNC(=O)c1cc(-c2ccccn2)nc2ccc(Br)cc12	20.3	.	24.6	-1.4
CC12CCC(c3c1nn(-c1ccccc1)c3C(F)(F)F)C2(C)C (stereo unspecified)	24.3	?	122.6*	-5.5
C[C@@H]1CN([C@@H](C)CO)C(=O)c2cc(NC(=O)Cc3cn(C)c4ccccc34)ccc2O[C@H]1CN(C)Cc1ccccc1	19.3	.	17.6	-1.4
CCOC(=O)Cc1[nH]nc2c1C(C1CC=CCC1)C(C#N)=C(N)O2 (stereo unspecified)	15.7	.	114.2*	.
CCOc1cc(C(=O)O)cc(I)c1OCC(=O)O	1.5	.	6.6	2.1
COc1ccc(S(=O)(=O)N(C)C[C@H]2Oc3ccc(NC(=O)Nc4ccc(C(F)(F)F)cc4)cc3CC(=O)N([C@H](C)CO)C[C@H]2C)cc1	45.2	40.7	41.7	-3.0
C[C@@H]1CCCCO[C@@H](CN(C)C(=O)NC2CCCCC2)[C@@H](C)CN([C@H](C)CO)C(=O)c2cc(NC(=O)CCCN(C)C)ccc2O1	-10.8	-10.5	-4.5	.
COC(=O)COc1cccc(NC(=O)c2ccc(-c3ccccc3)cc2)c1	32.9	.	112.6*	-3.4
C[C@H]1CN([C@@H](C)CO)C(=O)Cc2cc(NC(=O)Nc3ccc(C(F)(F)F)cc3)ccc2O[C@@H]1CN(C)Cc1ccc(Cl)c(Cl)c1	8.9	-8.3	22.1	.
NC(=O)NC(=O)Cc1ccccc1	-10.8	3.4	27.1	.
C[C@@H]1CN([C@H](C)CO)C(=O)Cc2cc(NC(=O)Nc3ccc(F)cc3)ccc2O[C@H]1CN(C)Cc1ccc(C(F)(F)F)cc1	23.0	-17.6	116.0*	.
C[C@@H]1CN([C@@H](C)CO)C(=O)c2cc(NC(=O)Nc3ccc4c(c3)OCO4)ccc2O[C@H]1CN(C)Cc1ccc(-c2ccccc2)cc1	19.8	.	115.5*	1.7
C[C@H](CO)N1C[C@H](C)[C@H](CN(C)Cc2ccc(Cl)c(Cl)c2)Oc2ccc(NC(=O)Nc3ccc4c(c3)OCO4)cc2CC1=O	29.0	-8.4	93.9*	.
C[C@@H]1CN([C@H](C)CO)C(=O)Cc2cc(NS(=O)(=O)c3cccs3)ccc2O[C@@H]1CN(C)Cc1ccc(C(=O)Nc2ccccc2N)cc1	6.9	.	116.1*	-0.1
C[C@@H]1CN([C@@H](C)CO)C(=O)c2cccc(NC(=O)Nc3ccccc3)c2O[C@@H]1CN(C)Cc1ccc(C(=O)Nc2ccccc2N)cc1	28.6	.	140.5*	-0.4
CN(C)Cc1ccc(C(=O)Oc2ccc(C(C)(C)C)cc2)cc1	1.2	.	114.6*	-2.0
C[C@H]1CN([C@@H](C)CO)C(=O)Cc2cc(NC(=O)Nc3ccc4c(c3)OCO4)ccc2O[C@H]1CN(C)Cc1ccc(C(F)(F)F)cc1	42.4	-6.0	78.2	.
C[C@@H]1CN([C@@H](C)CO)C(=O)c2cccc(NC(=O)CCCCCC(=O)Nc3ccccc3N)c2O[C@H]1CN(C)Cc1ccc2c(c1)OCO2	55.3	.	117.3*	-1.0
N=c1oc2ccccc2cc1C(=O)Nc1ccc(F)cc1	44.0	.	119.9*	-1.8
C[C@H](CO)N1C[C@H](C)[C@H](CN(C)S(=O)(=O)c2cn(C)cn2)Oc2c(NC(=O)Nc3ccc(C(F)(F)F)cc3)cccc2C1=O	-18.0	-1.7	20.6	1.0
C[C@@H]1CN([C@@H](C)CO)C(=O)c2cccc(NC(=O)Nc3ccc(C(F)(F)F)cc3)c2O[C@H]1CN(C)C(=O)Nc1ccc2c(c1)OCO2	34.2	-67.2	89.5*	.
CN(C)C(=O)CSc1nc2ccccc2c(=O)[nH]1	1.9	.	-18.3	.
SMILES	MITF inh	Shh pathway inh	NOMO-1 viab	PD-1 reversal
COC1C(OC)N(S(=O)(=O)c2ccc(C)cc2)CCN1S(=O)(=O)c1ccc(C)cc1 (stereo unspecified)	-1.9	15.4	6.8	-2.8
O=C(CCN1CCC(c2cccs2)=N1)c1cccs1	-48.2	-62.2	32.7	-0.6
CC(=O)Nc1ccc(NC(=O)CN(c2ccc(Cl)c(C(F)(F)F)c2)S(C)(=O)=O)cc1	7.2	.	99.2*	0.4
C[C@@H]1CCCCO[C@@H](CN(C)C)[C@@H](C)CN([C@H](C)CO)C(=O)c2cc(NS(=O)(=O)c3ccccc3)ccc2O1	-2.0	-2.9	4.7	.
Cc1cc(C)c2nc(-c3ccccn3)cc(C(=O)NCc3ccc(S(N)(=O)=O)cc3)c2c1	27.8	.	112.5*	.
C[C@H](CO)N1C[C@H](C)[C@@H](CN(C)C(=O)Nc2ccccc2)Oc2ccc(NC(=O)CCCCCC(=O)Nc3ccccc3N)cc2C1=O	-8.4	.	-11.5	0.6
C[C@@H]1CN([C@@H](C)CO)C(=O)Cc2cc(NC(=O)Nc3ccccc3)ccc2O[C@@H]1CN(C)Cc1ccc(C(F)(F)F)cc1	3.9	24.8	119.2*	-1.6
Cc1cc(OCC(=O)Nc2ccc(O)c(-c3nc4ccccc4o3)c2)ccc1Cl	41.8	.	107.3*	-7.4
C=C1C(=O)O[C@@H]2/C=C(/C)CC/C=C(/C(=O)O)C[C@@H](OC(=O)/C(C)=C/C)C12 (stereo partly specified)	-30.3	-28.9	38.1	-0.3
COc1ccc(NC(=O)Nc2cccc3c2O[C@H](CN(C)C)[C@H](C)CN([C@H](C)CO)C3=O)cc1	-27.2	-14.8	-14.9	1.2
C[C@H]1CN([C@@H](C)CO)C(=O)c2cc(NC(=O)Cc3cn(C)c4ccccc34)ccc2O[C@@H]1CN(C)C(=O)Nc1ccc(C(F)(F)F)cc1	32.6	12.5	31.7	-3.5
C[C@H](CO)N1C[C@H](C)[C@H](CN(C)C(=O)Nc2ccc(F)cc2)Oc2ccc(NC(=O)Nc3ccccc3)cc2CC1=O	-17.0	-22.1	25.4	-0.7
COc1ccc(OCC(=O)Nc2cccc(-c3nnc4c5ccccc5c(C)nn34)c2)cc1	-17.2	.	62.8	2.3
CC(C)(C)c1cc(C(=O)CSc2nc3ccccc3[nH]2)cc(C(C)(C)C)c1O	?	.	101.7*	.
O=c1c2ccccc2nc(/C=C/c2cc(Br)ccc2O)n1CCCO	101.9*	.	107.9*	-7.0
